Laboratory results: PubChem BioAssay (NCI)
Compounds without any hit were thinned out: in the full panel of roughly 83,000, 20% have a hit.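 A percent growth of 40 corresponds to 60% growth inhibition; 0 means no net growth; -100 means all cells died. Active threshold: below 10.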 Calls of active or inactive are those of the source.

What follows are compounds tested on MOLT-4 leukemia (assay: NCI-60 one-dose screen, 48 h (100 = growth as untreated, 0 = no growth, -100 = all killed)). Settings: 10 µM unless noted.

Q: Which growth does the source give for `COc1ccc(Cn2cc3c(c2-c2ccccc2)CCc2cnoc2-3)cc1OC` here?
A: 35.9% (inactive)

Q: How did the growth turn out when `Cc1ccc2c(O)c(O)cc(NC(C)CCCN)c2n1` (stereo not given) was run?
A: 7.64% (active)

Q: With `CC(C)(C)c1ccc([I+]c2ccc(C(C)(C)C)cc2)cc1` as the compound, how does the growth read?
A: 12.1% (inactive)

Q: How did the growth turn out when `COC(=O)/C(Br)=C/c1c[nH]c2ccc(Br)cc12` was run?
A: 52.8% (inactive)

Q: Which growth does the source give for `COC(=O)c1ccc2[nH]c(O)c(C(=Nc3ccc(N(C)C(=O)CN4CCN(C)CC4)cc3)c3cccc(OC)c3)c2c1` here?
A: -7.42% (active)

Q: With `C#CCCCCCCC[C@@H]1OC(=O)[C@H]([C@@H](C)CC)NC(=O)[C@@H]([C@@H](C)CC)NC(=O)CC(=O)[C@@H]1C` as the compound, how does the growth read?
A: 87.2% (inactive)

Q: For `COC(=O)c1ccc2[nH]c(O)c(C(=Nc3ccc(N(C)C(=O)CN4CCN(C)CC4)cc3)c3ccc(C)cc3)c2c1`, which growth is on record?
A: -24.6% (active)

Q: `COC(=O)C(C)[C@H]1CC[C@@H]2[C@]1(C)CC=C1[C@]23C=C[C@]2(C[C@@H](OC(C)=O)CC[C@]12C)C(C(=O)OC)C3C(=O)OC` (stereo not given in full) was tested. Which growth did it give?
A: 46.7% (inactive)

Q: How did the growth turn out when `Cc1nc2c(nnn2-c2ccccc2)c2nc(-c3ccccc3)oc(=O)c12` was run?
A: 112% (inactive)

Q: `CC(O)C(N)=O` (stereo not given) was tested. Which growth did it give?
A: 110% (inactive)

Q: For `Nc1nc2c(c3cnccc13)C(c1cccc(Cl)c1)Cc1cnccc1-2` (stereo not given), which growth is on record?
A: 16.5% (inactive)

Q: `CC(=O)OCC1O[C@@H](OC(C)=O)[C@@H](NC(=O)NS(=O)(=O)c2ccccc2)C(OC(C)=O)[C@@H]1OC(C)=O` (stereo not given in full) was tested. Which growth did it give?
A: 98.6% (inactive)

Q: How did the growth turn out when `CCOC(=O)c1ccc2n1CCCc1cnc(NC(C)=O)nc1-2` was run?
A: 108% (inactive)

Q: `CCCCCCCCCCCCCCCCCC1=NCCN1CCNC(C)=O` was tested. Which growth did it give?
A: 62.6% (inactive)

Q: Which growth does the source give for `Clc1ccc(N/N=C(/c2ccccc2)c2ccccn2)nc1` here?
A: 6.84% (active)

Q: `COc1ccc(-n2nnnc2-c2cn[nH]c2C(F)(F)F)cc1` was tested. Which growth did it give?
A: 79% (inactive)

Q: Which growth does the source give for `COc1cc2ncnc(-n3ncc4cc(NC(=O)Nc5ccc(Cl)c(Cl)c5)ccc43)c2cc1OC` here?
A: 9.19% (active)

Q: With `CCOC(=O)c1c(C)oc2ncnc(Nc3ccc(C(=O)NCCc4ccccc4)cc3)c12` as the compound, how does the growth read?
A: 105% (inactive)

Q: With `CC(=O)/C(=C/c1ccc(-c2ccccc2)cc1)C(=O)c1ccccc1` as the compound, how does the growth read?
A: 5.31% (active)

Q: For `N=C(N)c1ccc(-c2ccc(-c3ccc(F)cc3)s2)cc1`, which growth is on record?
A: -58.8% (active)

Q: How did the growth turn out when `NC(=O)CC(NC(=O)COc1ccc(Cl)cc1Cl)C(=O)O` (stereo not given) was run?
A: 104% (inactive)

Q: Which growth does the source give for `Cc1nc(NC(=O)NC2CCCCC2)sc1C(=O)NN` here?
A: 116% (inactive)

Q: For `CCOC(=O)C1=C(C(F)(F)F)NC(=S)NC1CN1C(=O)c2ccccc2C1=O` (stereo not given), which growth is on record?
A: 93.7% (inactive)

Q: `NC(=O)c1c(Nc2ccccc2)nn2cc(-c3nc4ccccc4s3)c(N)nc12` was tested. Which growth did it give?
A: 93.3% (inactive)

Q: `O=C(/C=C/c1ccc(Br)cc1)c1ccccc1` was tested. Which growth did it give?
A: 92.3% (inactive)

Q: Which growth does the source give for `Cc1c(O)c(N=Nc2ccc(C(=O)O)c(O)c2)c2ccccc2c1O` here?
A: 76.6% (inactive)

Q: For `COc1ccc2c(c1)/C(=C/c1c(-c3cc(OC)c(OC)c(OC)c3)nc3sccn13)C(=O)N2`, which growth is on record?
A: -61.2% (active)

Q: With `CCOC(=O)c1cc(C(=O)c2ccc(Br)cc2)n2cc(C)cc(C)c12` as the compound, how does the growth read?
A: 98.9% (inactive)

Q: With `COc1cccc(Cn2cc3c(c2)-c2oncc2CC3)c1` as the compound, how does the growth read?
A: 26.6% (inactive)

Q: For `CCCCCSc1ccc2nc(NC(=O)OCC)sc2c1`, which growth is on record?
A: 26.5% (inactive)

Q: `COc1ccc(C2C3(C#N)C(N)=NC(=C(C#N)C#N)C23C#N)cc1OC` (stereo not given) was tested. Which growth did it give?
A: 102% (inactive)

Q: `CCCCCCCCCCCCCCCC[n+]1cccc(C#N)c1` was tested. Which growth did it give?
A: -13.3% (active)

Q: For `CC(C)OC(=O)c1ccc2n1CCCc1cnc(Nc3ccccc3)nc1-2`, which growth is on record?
A: 73.8% (inactive)

Q: For `COc1cc(Cn2ccc3c2-c2oncc2CC3)cc(OC)c1`, which growth is on record?
A: 38.4% (inactive)

Q: How did the growth turn out when `COC(=O)c1ccc(C(=Nc2ccc(N(C)C(=O)CN3CCN(C)CC3)cc2)c2c(O)[nH]c3ccc(C(=O)OC)cc23)cc1` was run?
A: 14.8% (inactive)

Q: Which growth does the source give for `COc1cccc2c1nc1cccc(OC)c1[n+]2[O-]` here?
A: -1.14% (active)

Q: For `CC(=O)NNC(=O)c1sc(NC(C)=O)nc1C`, which growth is on record?
A: 94.1% (inactive)

Q: How did the growth turn out when `CCOC(=O)NNc1[nH]c(-c2ccc(OC)cc2)cc1C#N` was run?
A: 8.55% (active)

Q: Which growth does the source give for `COc1cc(N)c2nccc(C)c2c1OC` here?
A: 80.6% (inactive)

Q: With `CCOC(=O)c1c2c(cn1Cc1ccccc1)-c1oncc1CC2` as the compound, how does the growth read?
A: 100% (inactive)

What follows are compounds tested on SR leukemia in the same assay as above. Settings: 10 µM unless noted.

Q: How did the growth turn out when `COc1ccc(Cn2cc3c(c2-c2ccccc2)CCc2cnoc2-3)cc1OC` was run?
A: 18.4% (inactive)

Q: How did the growth turn out when `Cc1ccc2c(O)c(O)cc(NC(C)CCCN)c2n1` (stereo not given) was run?
A: 89.5% (inactive)

Q: With `CC(C)(C)c1ccc([I+]c2ccc(C(C)(C)C)cc2)cc1` as the compound, how does the growth read?
A: 5.64% (active)

Q: With `COC(=O)/C(Br)=C/c1c[nH]c2ccc(Br)cc12` as the compound, how does the growth read?
A: -6.18% (active)

Q: With `COC(=O)c1ccc2[nH]c(O)c(C(=Nc3ccc(N(C)C(=O)CN4CCN(C)CC4)cc3)c3cccc(OC)c3)c2c1` as the compound, how does the growth read?
A: -3.85% (active)

Q: How did the growth turn out when `C#CCCCCCCC[C@@H]1OC(=O)[C@H]([C@@H](C)CC)NC(=O)[C@@H]([C@@H](C)CC)NC(=O)CC(=O)[C@@H]1C` was run?
A: 91.2% (inactive)

Q: With `COC(=O)c1ccc2[nH]c(O)c(C(=Nc3ccc(N(C)C(=O)CN4CCN(C)CC4)cc3)c3ccc(C)cc3)c2c1` as the compound, how does the growth read?
A: -28.2% (active)

Q: How did the growth turn out when `COC(=O)C(C)[C@H]1CC[C@@H]2[C@]1(C)CC=C1[C@]23C=C[C@]2(C[C@@H](OC(C)=O)CC[C@]12C)C(C(=O)OC)C3C(=O)OC` (stereo not given in full) was run?
A: 55.8% (inactive)

Q: With `Cc1nc2c(nnn2-c2ccccc2)c2nc(-c3ccccc3)oc(=O)c12` as the compound, how does the growth read?
A: 105% (inactive)

Q: For `CC(O)C(N)=O` (stereo not given), which growth is on record?
A: 102% (inactive)

Q: For `Nc1nc2c(c3cnccc13)C(c1cccc(Cl)c1)Cc1cnccc1-2` (stereo not given), which growth is on record?
A: 19.5% (inactive)

Q: For `CC(=O)OCC1O[C@@H](OC(C)=O)[C@@H](NC(=O)NS(=O)(=O)c2ccccc2)C(OC(C)=O)[C@@H]1OC(C)=O` (stereo not given in full), which growth is on record?
A: 88.9% (inactive)

Q: For `CCOC(=O)c1ccc2n1CCCc1cnc(NC(C)=O)nc1-2`, which growth is on record?
A: 101% (inactive)

Q: How did the growth turn out when `CCCCCCCCCCCCCCCCCC1=NCCN1CCNC(C)=O` was run?
A: 19.3% (inactive)

Q: How did the growth turn out when `Clc1ccc(N/N=C(/c2ccccc2)c2ccccn2)nc1` was run?
A: 26.1% (inactive)

Q: How did the growth turn out when `COc1ccc(-n2nnnc2-c2cn[nH]c2C(F)(F)F)cc1` was run?
A: 73.4% (inactive)

Q: With `COc1cc2ncnc(-n3ncc4cc(NC(=O)Nc5ccc(Cl)c(Cl)c5)ccc43)c2cc1OC` as the compound, how does the growth read?
A: 9.64% (active)

Q: `CCOC(=O)c1c(C)oc2ncnc(Nc3ccc(C(=O)NCCc4ccccc4)cc3)c12` was tested. Which growth did it give?
A: 89.2% (inactive)

Q: Which growth does the source give for `CC(=O)/C(=C/c1ccc(-c2ccccc2)cc1)C(=O)c1ccccc1` here?
A: 5.97% (active)

Q: With `N=C(N)c1ccc(-c2ccc(-c3ccc(F)cc3)s2)cc1` as the compound, how does the growth read?
A: -24.2% (active)

Q: For `NC(=O)CC(NC(=O)COc1ccc(Cl)cc1Cl)C(=O)O` (stereo not given), which growth is on record?
A: 115% (inactive)

Q: `Cc1nc(NC(=O)NC2CCCCC2)sc1C(=O)NN` was tested. Which growth did it give?
A: 131% (inactive)

Q: `CCOC(=O)C1=C(C(F)(F)F)NC(=S)NC1CN1C(=O)c2ccccc2C1=O` (stereo not given) was tested. Which growth did it give?
A: -89% (active)

Q: How did the growth turn out when `NC(=O)c1c(Nc2ccccc2)nn2cc(-c3nc4ccccc4s3)c(N)nc12` was run?
A: 82.8% (inactive)

Q: For `O=C(/C=C/c1ccc(Br)cc1)c1ccccc1`, which growth is on record?
A: 4.53% (active)

Q: With `Cc1c(O)c(N=Nc2ccc(C(=O)O)c(O)c2)c2ccccc2c1O` as the compound, how does the growth read?
A: 85.8% (inactive)

Q: `COc1ccc2c(c1)/C(=C/c1c(-c3cc(OC)c(OC)c(OC)c3)nc3sccn13)C(=O)N2` was tested. Which growth did it give?
A: -41.1% (active)

Q: Which growth does the source give for `CCOC(=O)c1cc(C(=O)c2ccc(Br)cc2)n2cc(C)cc(C)c12` here?
A: 98.1% (inactive)

Q: `COc1cccc(Cn2cc3c(c2)-c2oncc2CC3)c1` was tested. Which growth did it give?
A: 13.8% (inactive)

Q: How did the growth turn out when `CCCCCSc1ccc2nc(NC(=O)OCC)sc2c1` was run?
A: 34.9% (inactive)

Q: `COc1ccc(C2C3(C#N)C(N)=NC(=C(C#N)C#N)C23C#N)cc1OC` (stereo not given) was tested. Which growth did it give?
A: 83.6% (inactive)

Q: With `CCCCCCCCCCCCCCCC[n+]1cccc(C#N)c1` as the compound, how does the growth read?
A: -8.5% (active)

Q: For `CC(C)OC(=O)c1ccc2n1CCCc1cnc(Nc3ccccc3)nc1-2`, which growth is on record?
A: 35.4% (inactive)

Q: How did the growth turn out when `COc1cc(Cn2ccc3c2-c2oncc2CC3)cc(OC)c1` was run?
A: 24.1% (inactive)

Q: With `COC(=O)c1ccc(C(=Nc2ccc(N(C)C(=O)CN3CCN(C)CC3)cc2)c2c(O)[nH]c3ccc(C(=O)OC)cc23)cc1` as the compound, how does the growth read?
A: 2.08% (active)

Q: With `COc1cccc2c1nc1cccc(OC)c1[n+]2[O-]` as the compound, how does the growth read?
A: -0.211% (active)

Q: Which growth does the source give for `CC(=O)NNC(=O)c1sc(NC(C)=O)nc1C` here?
A: 87.4% (inactive)

Q: For `CCOC(=O)NNc1[nH]c(-c2ccc(OC)cc2)cc1C#N`, which growth is on record?
A: -2.04% (active)

Q: How did the growth turn out when `COc1cc(N)c2nccc(C)c2c1OC` was run?
A: 55.5% (inactive)

Q: How did the growth turn out when `CCOC(=O)c1c2c(cn1Cc1ccccc1)-c1oncc1CC2` was run?
A: 91.8% (inactive)
